Consider 33 sequences from publication PMC7819943, “Rice protein-binding microarrays: a tool to detect cis-acting elements near promoter regions in rice”.

The full ranking holds about 68,000 sequences; the median of “fluorescence intensity (a.u.)” is about 9,100, and the highest 2% start at about 16,000. The entries come from a sample that favours the highest values as a whole.

OsWRKY34, sequence (Q0JBA9 entry or part of it): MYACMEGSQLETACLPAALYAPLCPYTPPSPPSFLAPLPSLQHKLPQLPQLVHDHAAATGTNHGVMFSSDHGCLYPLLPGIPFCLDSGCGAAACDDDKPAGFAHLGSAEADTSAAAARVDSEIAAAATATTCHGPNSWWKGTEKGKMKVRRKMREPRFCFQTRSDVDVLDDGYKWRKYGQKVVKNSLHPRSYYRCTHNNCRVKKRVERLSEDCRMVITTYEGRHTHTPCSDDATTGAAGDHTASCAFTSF

In the experiment the target is OsWRKY34 (Oryza sativa, UniProt Q0JBA9 1-250). The experiment in a line: protein-binding microarray (RPBM); PBS, 2% BSA, 51.3 ng/ul salmon testes DNA, 50 uM zinc acetate, 200 nM TF, 25 C, 1 h; high values mean tight binding. As to conditions: protein: recombinant; tags: N-terminal polyhistidine and DsRed monomer fusion (pET32a); label: CyDye5-dUTP incorporated in the synthesized complementary strand; 3' TTTTT single-stranded linker to array surface; dsDNA, one strand shown. In short, it runs like this:
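Binding signal is defined as the fluorescence intensity of each feature in arbitrary units, read on an Axon 4000B scanner. Transcription factors with N-terminal polyhistidine and DsRed fusions came from E. coli BL21-CodonPlus and were purified on Ni–NTA. They were incubated at 200 nM for 1 h at 25 °C on a custom Agilent array that had been made double-stranded with Cy5-dUTP, with 50 µM zinc acetate present, and the array was washed.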
Turning to “TCATTTGTCATCCATAAGTTTATATTTTGTACTTTTAGTTCGGAGTCACCTAGTGCAG”, the binding signal was 8550 fluorescence intensity (a.u.).

Consider “AGCGTCGCTGCCATCATCGCCGTCGCGTCGCTCGTCGCCGCGGAGTCACCTAGTGCAG”, for which the binding signal was 8220 fluorescence intensity (a.u.).

As for “CTCCATTCTTGTTTGTTCCTTCTTTGCTTTCAGCTGCTTTCGGAGTCACCTAGTGCAG”, the binding signal is 15000 fluorescence intensity (a.u.).

Regarding “AACCCATTACATAGCTGCAAGAAACCCAATCTTTCTTTACCGGAGTCACCTAGTGCAG”, the binding signal was 8420 fluorescence intensity (a.u.).

On to “CTGCTTCTTTTGTTTGGTTGGTTTCAGGGCTTCGTGGCCACGGAGTCACCTAGTGCAG”, for which the binding signal was 17800 fluorescence intensity (a.u.).

“GGCGGAGGGAGGGAGGGGAAGTCGGTGGTGAGGTGGCGTGCGGAGTCACCTAGTGCAG”: the binding signal was 12900 fluorescence intensity (a.u.).

With “GACAACCTGGAGCCCGACGACGACGAGGGGATGGGGAGGGCGGAGTCACCTAGTGCAG”, the binding signal was 8810 fluorescence intensity (a.u.).

On to “TTGTCATCCTCGCCACCTCATTCTTTCTTTCTTTCATCTCCGGAGTCACCTAGTGCAG”, for which the binding signal is 12900 fluorescence intensity (a.u.).

As to “GCGGCGGTGGGGATGGGGATAGGGCGGCGGCGGCGGATGGCGGAGTCACCTAGTGCAG”, the binding signal is 13600 fluorescence intensity (a.u.).

For the sequence “CTCGTTGTCGTGCTGCTTGTAATTCATCTAGTTTGTCTACCGGAGTCACCTAGTGCAG”, the binding signal is 10000 fluorescence intensity (a.u.).

On to “GGTTTAGGCTGTGTTTAGTTCTTTTTTTAATTTTTTTTAACGGAGTCACCTAGTGCAG”, for which the binding signal is 16500 fluorescence intensity (a.u.).

“ATTTTTATACGGACTCTAAACTCTACTTTTAATTTTATTACGGAGTCACCTAGTGCAG”: the binding signal was 8490 fluorescence intensity (a.u.).

Regarding “AGGCGAGCGAGGCGGGTGGGCGGGGAGCGAACCAACGACGCGGAGTCACCTAGTGCAG”, the binding signal was 8840 fluorescence intensity (a.u.).

With “GGTCTGGTTTTCCGTGTGTGCACGGTCGGGGTGCGCGTGGCGGAGTCACCTAGTGCAG”, the binding signal is 14300 fluorescence intensity (a.u.).

On to “GGCTCAACAAATAATGTGAAGATCTCTCATTTTCATTTTCCGGAGTCACCTAGTGCAG”, for which the binding signal was 8050 fluorescence intensity (a.u.).

Take “CGTGTGGGTGGGTGGGTGGAGTGGACTGGTTTCTGTGAGCCGGAGTCACCTAGTGCAG”: the binding signal was 18500 fluorescence intensity (a.u.).

Turning to “CTCTCCTCTCCTCGCTTCTTCGTCTCGCTTGCTCGCTCGCCGGAGTCACCTAGTGCAG”, the binding signal was 8550 fluorescence intensity (a.u.).

In the case of “GGTTTCCTCATATGCCCTTGAAAATTTGCTATTCCTCTGTCGGAGTCACCTAGTGCAG”, the binding signal was 22700 fluorescence intensity (a.u.).

For “TGTGGGACAGGATGGTCACTAATTTCCGGTTTTGGTTTTACGGAGTCACCTAGTGCAG”, the binding signal is 8480 fluorescence intensity (a.u.).

“GTTTGAGGGTTTTTTGTTGGTTTAGAATCATCTTTTTCTTCGGAGTCACCTAGTGCAG”: the binding signal is 9210 fluorescence intensity (a.u.).

“GTGTTGTGGTTTACTGAATTGATGTTTGGCTTAAGTGATGCGGAGTCACCTAGTGCAG”: the binding signal was 11800 fluorescence intensity (a.u.).

For the sequence “TGGTGGAGAAGCTAATGAAGAGGGTGTTTTGTTGACTATGCGGAGTCACCTAGTGCAG”, the binding signal was 8500 fluorescence intensity (a.u.).

For the sequence “AGTCCATCTAATTCGGCTGCACTCTTTTTCCCCTGTGAAGCGGAGTCACCTAGTGCAG”, the binding signal is 8530 fluorescence intensity (a.u.).

Consider “GCATCTCCACAGTCCACACTGTGCGCGCCATTCTTATCCTCGGAGTCACCTAGTGCAG”, for which the binding signal was 14100 fluorescence intensity (a.u.).

For “AGAGATCGGGGTTTGGTTTTTTGGAGGGGAGAGCGGAGTGCGGAGTCACCTAGTGCAG”, the binding signal was 10200 fluorescence intensity (a.u.).

Consider “TTCCTTTTGTGTTGTTTCCCTTTCAGTTTCATCTTTTGCTCGGAGTCACCTAGTGCAG”, for which the binding signal is 8110 fluorescence intensity (a.u.).

For “GCCGCGCACGCCGTCATCTCTTTTTCGTTCCATACTTCTCCGGAGTCACCTAGTGCAG”, the binding signal is 10700 fluorescence intensity (a.u.).

Turning to “GGAGGGCGGGCTGTTATATTCTTCACACCTTGCATGTAAGCGGAGTCACCTAGTGCAG”, the binding signal is 18700 fluorescence intensity (a.u.).

“CCATCGGTACCATCTGTTTCGTCTACTTCCTTTGTAATCTCGGAGTCACCTAGTGCAG”: the binding signal is 9150 fluorescence intensity (a.u.).

In the case of “ACCAGTTAATGTACATTTGCAATTATATTTTGTTATTTTTCGGAGTCACCTAGTGCAG”, the binding signal is 8230 fluorescence intensity (a.u.).

“CTTCCTTCCTAACGTATCGCCCACATTCCTCCACGTCTCCCGGAGTCACCTAGTGCAG”: the binding signal is 8980 fluorescence intensity (a.u.).

Regarding “TTTCGAAATGTTTGACACTGTTGACTTTTTAGCACATGTTCGGAGTCACCTAGTGCAG”, the binding signal was 14200 fluorescence intensity (a.u.).

Turning to “CGCTGTTGACTTTTTTAAAAATGTTTGACCGTTCATCTTACGGAGTCACCTAGTGCAG”, the binding signal was 33600 fluorescence intensity (a.u.).
